Measurements: PubChem BioAssay AID489028 (Sanford-Burnham Center for Chemical Genomics, 2010)
The whole screen tested about 10,000 compounds, of which about 5,600 (56%) were called active. The set was probably picked from earlier hits. A selection follows. Unmarked numbers belong to inactive results. No stated cut-off is given here; in the data, active means inhibition above about 40%; inactive means the rest.

These compounds were tested against Protein Mdm4 (Homo sapiens) + E3 ubiquitin-protein ligase Mdm2 (Homo sapiens) (UniProt O15151+Q00987) (assay: Mdm2-MdmX complex disruptors, retested hits, confirmation, luminescence, single concentration (AID 489028)). Conditions: Mdm2-MdmX binding, luminescent assay; at 8 µM; stronger effect = higher value.
Sequence of Protein Mdm4 (Homo sapiens) + E3 ubiquitin-protein ligase Mdm2 (Homo sapiens) (O15151 whole entry, looked up): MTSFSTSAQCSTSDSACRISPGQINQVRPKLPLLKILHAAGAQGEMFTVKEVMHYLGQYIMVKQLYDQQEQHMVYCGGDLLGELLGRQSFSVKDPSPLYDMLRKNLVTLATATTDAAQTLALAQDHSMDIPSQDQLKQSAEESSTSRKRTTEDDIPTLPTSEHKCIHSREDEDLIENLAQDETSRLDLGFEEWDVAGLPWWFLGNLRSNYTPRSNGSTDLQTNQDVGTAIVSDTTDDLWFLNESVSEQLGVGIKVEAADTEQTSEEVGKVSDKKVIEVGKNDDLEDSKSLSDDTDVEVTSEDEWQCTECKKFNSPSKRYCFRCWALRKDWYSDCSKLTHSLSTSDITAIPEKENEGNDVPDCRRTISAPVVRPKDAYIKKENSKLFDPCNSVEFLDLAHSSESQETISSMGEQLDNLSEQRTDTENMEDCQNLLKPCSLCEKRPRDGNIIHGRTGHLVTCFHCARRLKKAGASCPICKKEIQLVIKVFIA
Sequence of Protein Mdm4 (Homo sapiens) + E3 ubiquitin-protein ligase Mdm2 (Homo sapiens) (Q00987 whole entry, looked up): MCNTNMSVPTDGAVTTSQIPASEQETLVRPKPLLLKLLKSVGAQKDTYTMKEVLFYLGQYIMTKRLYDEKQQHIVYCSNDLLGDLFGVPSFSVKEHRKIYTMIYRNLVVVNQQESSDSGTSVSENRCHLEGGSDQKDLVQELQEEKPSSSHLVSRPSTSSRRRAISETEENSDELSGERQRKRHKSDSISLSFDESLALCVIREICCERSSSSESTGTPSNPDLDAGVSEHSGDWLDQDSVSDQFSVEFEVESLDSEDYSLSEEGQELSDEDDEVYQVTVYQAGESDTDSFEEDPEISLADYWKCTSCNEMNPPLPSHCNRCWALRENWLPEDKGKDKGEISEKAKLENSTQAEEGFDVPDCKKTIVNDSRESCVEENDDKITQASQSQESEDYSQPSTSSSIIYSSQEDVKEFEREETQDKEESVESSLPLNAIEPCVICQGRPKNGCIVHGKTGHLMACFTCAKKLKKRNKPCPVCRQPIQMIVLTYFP
In the case of `Cc1ccc2nc(-c3ccncc3)cc(C(=O)Nc3ccc4c(c3)OCCO4)c2c1`, the inhibition is reported as 57% (active). `CCOc1ccc2nc(Cl)c(C3CC(c4ccccc4)=NN3C(=O)c3cccs3)cc2c1` (configuration not stated) showed an inhibition of 5.3%. `Cc1cc2cc3c(cc2nc1SCC(=O)Nc1c(C)cccc1C)CCC3` was tested, and the inhibition was 43.1% (active). For `CCN(CC)S(=O)(=O)c1ccc(NC(=O)c2cccnc2Cl)c(NC(=O)c2cccnc2Cl)c1`, the inhibition was 95.8% (active). `CCN1C(=O)/C(=C\N2CCN(c3cccc(Cl)c3)CC2)SC1=S` was tested, and the inhibition was 45.1% (active). `Cc1ccc2sc(N(CCN(C)C)C(=O)/C=C/c3cccs3)nc2c1C` showed an inhibition of 4.55%. With `COc1ccc(C(=O)NC(=S)NNC(=O)CCc2ccccc2)cc1` the inhibition was 4.55%. `COc1ccc(Nc2oc(-c3ccccc3Cl)nc2C#N)cc1` was tested, and the inhibition was 42.7% (active). With `Cc1ccc(C(=O)N/C(=C/c2ccc(-c3cccc([N+](=O)[O-])c3)o2)C(=O)NCCCN(C)C)cc1` the inhibition was 49.5% (active). Compound `C=CCC[C@@H](Cc1ccc(F)cc1)C(=O)O[C@H](CNC(=O)[C@H](CC=C)CC(=O)N(CCO)Cc1ccccc1)c1ccccc1` has an inhibition of 12.4%. For `COc1ccc(C(=O)NC2CCCc3c2cnn3-c2cccc(C)c2C)c(OC)n1` (configuration not stated), the inhibition was 94.8% (active). Work on `CCOc1cc2[nH]c(=S)n(Cc3ccc(C(=O)N4CCN(C)CC4)cc3)c(=O)c2cc1OCC` yielded an inhibition of -2.8%. `COc1ccc2sc(-c3ccccc3OC)c(-c3ccc(OCCN4CCCC4)cc3)c2c1` was tested, and the inhibition was 5.35%. With `CCCc1nc2c(c(=O)c3ccccc3n2C)c(=O)n1C1CCCCCC1` the inhibition was 87.2% (active). With `CCOC(=O)c1c(NC(=O)c2ccc(S(=O)(=O)N(C)CC3CCCO3)cc2)sc2c1CC(C)(C)NC2(C)C` (configuration not stated) the inhibition was 47.1% (active). For `Cc1cc(Nc2cc(N3CCN(C)CC3)nc(Sc3ccc(NC(=O)C4CC4)cc3)n2)n[nH]1`, the inhibition was 82% (active). For `Cc1cc(C(=O)COc2ccccc2[N+](=O)[O-])c(C)n1-c1cccc(S(=O)(=O)N2CCOCC2)c1`, the inhibition was 58.5% (active). With `Cc1cccn2c(=O)c3cc(C(=O)NCCN4CCOCC4)c(=N)n(Cc4cccnc4)c3nc12` the inhibition was 49.2% (active). In the case of `Clc1cccc(Cl)c1OCCOCCNCc1ccccc1`, the inhibition is reported as 86% (active). With `CCc1nc(C)cn1S(=O)(=O)c1cc([N+](=O)[O-])ccc1Cl` the inhibition was 50.9% (active). `CCOc1ccc(C2c3[nH]c4ccccc4c3CCN2Cc2cccn2-c2ncccn2)cc1` (configuration not stated) gave an inhibition of 32.3%. Work on `CC(C)c1cc(C(=O)N/N=C/C(Br)=C/c2ccccc2)n[nH]1` yielded an inhibition of 35.2%. `O=C1c2ccccc2C2=Nc3ccccc3SC(c3ccccc3F)C12` (configuration not stated) gave an inhibition of 23.8%. Work on `Cc1ccc(OCC(O)CN2CCN(CC(O)COc3ccc(C)cc3Cl)CC2)c(Cl)c1` (configuration not stated) yielded an inhibition of 35.6%. Work on `CC1(C)Cc2nc3sc4c(SCC(=O)NC(c5ccccc5)c5ccccc5)ncnc4c3cc2CO1` yielded an inhibition of 2.85%. `O=C1NC(Nc2nc3ccccc3s2)(C(F)(F)F)C(=O)N1C1CCCCC1` (configuration not stated) was tested, and the inhibition was 62.5% (active). For `COc1cccc2cc(C(N)=O)/c(=N\NC(=O)c3ccccc3)oc12`, the inhibition was 44% (active). In the case of `COc1ccc2[nH]c(=O)c(CN(Cc3cccnc3)S(=O)(=O)c3ccccc3F)cc2c1`, the inhibition is reported as 57.4% (active). `Cc1ccnc(NC(=O)C2CCN(S(=O)(=O)c3c(C)c(C)cc(C)c3C)CC2)c1` was tested, and the inhibition was 69.8% (active). Work on `CC(C)c1ccccc1OCC(O)CN(CC(O)COc1cccc2ccccc12)C(C)C` (configuration not stated) yielded an inhibition of 29.8%. For `O=C(Nc1cccc(-c2cccc(Cl)c2)c1)C1CCN(C2CCC2)CC1`, the inhibition was 31.5%. `CCN1CCN(c2ccc(S(=O)(=O)N3CCCCC3)cc2NC(=O)Cc2c(Cl)cccc2Cl)CC1` was tested, and the inhibition was 30.6%. `CC(C)(C)OC(=O)NNc1c2ccccc2nc2ccccc12` gave an inhibition of 21.1%. `CCc1ccc2c(c1)C1(NN=C(c3ccccc3)S1)C(=O)N2` (configuration not stated) was tested, and the inhibition was 53.1% (active). In the case of `CC(C)n1cnc2c(NCc3ccccc3)cc(N[C@@H](CO)Cc3ccccc3)cc21`, the inhibition is reported as 32.5%. In the case of `Cc1nc(/N=C(\N)NC(=O)NC2CCCCC2)nc2ccccc12`, the inhibition is reported as 43.9% (active). Compound `Cc1cc(C)cc(NC(=O)Cn2cnc3c(nnn3Cc3ccc(F)cc3)c2=O)c1` has an inhibition of 27.3%. For `Cc1ccc(C2CC(=O)NC(SCC(=O)OCc3ccccc3)=C2C#N)o1` (configuration not stated), the inhibition was 44.5% (active). In the case of `C[C@@H](NC(=O)OC(C)(C)C)c1nnc(S(=O)(=O)Cc2ccccc2)o1`, the inhibition is reported as 54% (active). For `C=CCn1c(SCc2c(C)noc2C)nc2sc3c(c2c1=O)CCC(C)C3` (configuration not stated), the inhibition was 57.9% (active). In the case of `COc1ccc2sc(-c3ccc(S(C)(=O)=O)cc3)c(C#Cc3cncn3C)c2c1`, the inhibition is reported as 60.5% (active). In the case of `O=C(c1ccc(Cl)cc1)N1N=C(c2ccccn2)CC1(O)C(F)(F)F` (configuration not stated), the inhibition is reported as 15.9%. `CC[C@]1(O)C[C@@H]2CN(CCc3c([nH]c4ccccc34)[C@@](C(=O)OC)(c3cc4c(cc3OC)N(C)[C@H]3[C@@](O)(C(=O)OC)[C@H](OC(C)=O)[C@]5(CC)C=CCN6CC[C@]43[C@@H]65)C2)C1` was tested, and the inhibition was 72.5% (active). `COc1cccc(CNC(=O)Cc2csc(Nc3nc(=S)[nH]c4ccccc34)n2)c1` gave an inhibition of 15.8%. For `O=C(/C=C/c1ccc(OCc2c(F)cccc2Cl)cc1)N1CCOCC1`, the inhibition was 66.7% (active). For `COc1ccc(C2C(C#N)=C(N)Oc3cc(N)ccc32)cc1OC` (configuration not stated), the inhibition was 9.6%. `CCOc1cc(N2CCOCC2)c(OCC)cc1NC(=O)COc1cccc2cccnc12` was tested, and the inhibition was 80.8% (active). For `CCOC(=O)/C=c1\s/c(=C\c2ccc(C#N)cc2)c(=O)n1CC(=O)Nc1cccc(C)c1C`, the inhibition was 8.85%. `COC(=O)c1c(NC(=O)COc2ccc(Cl)cc2Cl)sc2c1CC(C)(C)NC2(C)C` was tested, and the inhibition was 73.6% (active). `CC(C)(C)CC(C)(C)NCC(O)COCCOc1ccc(Br)cc1` (configuration not stated) was tested, and the inhibition was 51.1% (active). `Cc1ccc(Cc2cnc(NC(=O)/C(C#N)=C/c3ccc(-c4cccc([N+](=O)[O-])c4)o3)s2)cc1` gave an inhibition of 6.4%. In the case of `COc1ccc(NC(=O)c2cc(-c3cc(OC)c(OC)c(OC)c3)nc3ccccc23)c(OC)c1`, the inhibition is reported as 57% (active). `Cc1cc(C)c2c(-c3ccc(F)cc3)c(C#N)c(=O)n(C)c2n1` showed an inhibition of 12%. `CCOc1ccc(-n2c(O)c(/C=N/Nc3nc(C)cc(C)n3)c3ccccc3c2=O)cc1` was tested, and the inhibition was 35.1%. For `O=C(c1[nH]ncc1-c1ccc(Cl)cc1)C1CO1` (configuration not stated), the inhibition was 45.3% (active). In the case of `COc1ccc(CC(=O)Nc2ccc(-c3nnc(-c4ccc(C)cc4)o3)cc2)cc1`, the inhibition is reported as 15.7%. Compound `CN1CCN(C2Cc3ccc(Cl)cc3Sc3ccc(F)cc32)CC1` (configuration not stated) has an inhibition of 27.8%. `CCCCCCSc1ccc([C@@H]2[C@@H]3C(=O)N(CC)C(=O)[C@@H]3[C@]3(C(=O)OC)CCCCN23)cc1OC` gave an inhibition of 21.6%. For `CC1(C)CCSC(/C=C/c2ccccc2)=N1`, the inhibition was 68% (active). Compound `CCn1cc(CN2CCC(C(=O)Nc3cccc(-c4cccc(Cl)c4)c3)CC2)cn1` has an inhibition of 31.9%. Compound `CN(Cc1ccccc1)CC(O)COc1ccc(CNCc2cc3ccccc3s2)cc1` (configuration not stated) has an inhibition of 32.6%. `CCCCN1C(=O)/C(=C/C=C2/C=Cc3ccccc3N2CC)SC1=S` was tested, and the inhibition was 22.4%. With `Cc1cc(CNC(=O)c2cccc([N+](=O)[O-])c2)c2ccccc2n1` the inhibition was 58.7% (active). Work on `O=C(Cc1ccc(Cl)c(Cl)c1)Nc1ccc(SC(F)F)cc1` yielded an inhibition of -2.4%. `Cc1cc(C)nc(S/C=C/C(=O)c2ccccc2)n1` gave an inhibition of 32.4%. With `Cc1ccc(CS(=O)(=O)c2ncc(Cl)c(C(=O)Nc3nnc(C)s3)n2)cc1` the inhibition was 96.5% (active). For `O=C(NC(Nc1nc2ccc([N+](=O)[O-])cc2s1)(C(F)(F)F)C(F)(F)F)c1ccccc1`, the inhibition was 98.5% (active). For `CCNC(=O)c1c(O)c2cccc3c2n(c1=O)CC3`, the inhibition was 75.1% (active). `O=C(/C=C/c1ccc(Cl)c([N+](=O)[O-])c1)c1cccnc1` was tested, and the inhibition was 66.7% (active). `C=C(C)COc1ccc(-c2n[nH]c(C)c2-c2ccccc2)c(O)c1` gave an inhibition of 2.2%. With `Cc1nc(N=C(N)N)nc2c(C)cccc12` the inhibition was 53.1% (active). For `Oc1c(Cl)cc(Cl)c(Cl)c1Cc1c(O)c(Cl)cc(Cl)c1Cl`, the inhibition was 90.5% (active). For `CCOc1ccccc1NC(=O)Cn1nnc(C(=O)NCc2cccs2)c1N`, the inhibition was 52.7% (active). For `CC[C@H]1CN2CCc3cc(OC)c(OC)cc3[C@@H]2C[C@@H]1C[C@H]1NCCc2cc(OC)c(OC)cc21`, the inhibition was 99.8% (active). With `Cc1cccc2sc(N(CCCN(C)C)C(=O)CCS(=O)(=O)c3ccccc3)nc12` the inhibition was 52% (active). `COc1ccc(C2CC(c3cccs3)=NN2c2nc(C)c(C(C)=O)s2)cc1OC` (configuration not stated) gave an inhibition of 25.1%. Compound `O=C(CCn1c(=S)[nH]c2cc3c(cc2c1=O)OCO3)NCc1ccc(Cl)cc1` has an inhibition of 5.65%. `O=C(Nc1nc2ccc([N+](=O)[O-])cc2s1)c1ccc(S(=O)(=O)N2CCCc3ccccc32)cc1` was tested, and the inhibition was 88.2% (active). `CCOC(=O)/C=C/C(=O)OCC(=O)NC(c1ccccc1)c1ccccc1` was tested, and the inhibition was 74.5% (active). For `N/C(=N\OC(=O)N1c2ccccc2Sc2ccccc21)c1ccc(Br)cc1`, the inhibition was -3.5%. With `COc1c(C)c2c(c(O)c1C/C=C(\C)CCC(=O)O)C(=O)OC2` the inhibition was 80.7% (active). With `Cc1ccc(-n2[nH]c(C)c(/C=N/NC(=O)c3cccc([N+](=O)[O-])c3)c2=O)cc1C` the inhibition was 82.2% (active). Work on `COc1ccc(-c2cc(C3CCN(c4ncccc4[N+](=O)[O-])CC3)[nH]n2)cc1` yielded an inhibition of 24.6%. In the case of `COc1ccc(-c2n[nH]c(C)c2-c2ccc(OC)c(OC)c2)c(O)c1`, the inhibition is reported as 50.9% (active). With `O=C(CN1C(=O)c2ccccc2S1(=O)=O)N1CCc2ccccc21` the inhibition was 53% (active). `C/C(=N\N=C(N)N)c1ccc(Cl)cc1` was tested, and the inhibition was 23%. `COc1cc(C(=O)NCc2nnc(SCC(=O)Nc3nc4ccc(C)cc4s3)o2)cc(OC)c1OC` was tested, and the inhibition was -0.1%. `COc1ccc(-c2nc3cc(C)ccn3c2NC2CCCCC2)cc1SC1CCCCC1` showed an inhibition of 19.9%. Compound `O=C(NC(=S)Nc1ccc2oc(=O)ccc2c1)c1ccc(-c2cccc(Cl)c2Cl)o1` has an inhibition of 34.5%. `CN(c1ccc2nc3ccccc3c(=O)n2n1)C1CCCCC1` was tested, and the inhibition was 89.9% (active). For `Cn1c(=O)n(C)c2cc(C(=O)Nc3ccc4c(c3)OCO4)ccc21`, the inhibition was 47.6% (active). Compound `Fc1ccc(CNc2nc3ccccc3n3nnnc23)cc1` has an inhibition of 9.85%.
